Laboratory results taken from PubChem BioAssay AID1159580 (chemical genetic matrix, 2015).
Screen size: about 5,500 compounds; about 2,000 (36%) were called active. About 18% were inconclusive and are not listed. No stated cut-off is given here; in the data, active means normalized growth mostly below about 0.91 (no sharp cut-off); inconclusive means no clear call, values can overlap the other calls; inactive means mostly above about 0.92. This is one part of the list.

Assay: chemical genetic growth profiling, strain panel (AID 1159580);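 further: tested at 20 µM; growth read once vehicle control cultures reached saturation at 30 °C; 1 = growth at the plate median or of vehicle wells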
Conditions: S. cerevisiae deletion strains, growth OD

Measured: normalized growth

O=C(O)/C=C/C=C/c1ccc2c(c1)OCO2
inactive: locus YHR030C, strain SLT2, stronger effect = lower value 0.899 | locus YHR079C, strain IRE1, stronger effect = lower value 0.884 | locus YJL095W, strain BCK1, stronger effect = lower value 0.897 | locus YJR066W, strain TOR1, stronger effect = lower value 0.873 | locus YLR113W, strain HOG1, stronger effect = lower value 0.958 | locus YNL183C, strain NPR1, stronger effect = lower value 0.886 | locus YOR231W, strain MKK1, stronger effect = lower value 0.893 | locus YPL256C, strain CLN2, stronger effect = lower value 0.945
